Laboratory results: PubChem BioAssay (Tox21)
Values joined by “and” are separate entries in the source; they are usually repeats but may differ in a detail not shown here. Identical values can stand only once. Records with an inconclusive call do not appear. Entries that show only a call come without a potency. Where a structure was tested more than once in an assay, its records may differ in their call. Active and inactive are the calls of the source. Unless noted, calls follow the shape of the dose curve; as a rule, active = well fitted curve in the direction sought with a large enough effect in the repeat runs; inconclusive = weak or mixed curves; inactive = no such curve, though single readings can be large; an effect the other way counts as inactive or inconclusive.

Assays:
[1] = qHTS assay to identify aromatase inhibitors - cell viability counter screen (AID 743084); conditions: MCF-7 aro ERE viability, CellTiter-Fluor, 24 h; series mostly up to 70.3 µM;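 also: cells stimulated with testosterone during compound exposure; nearly all actives have a fitted effect of over 55% in size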; also: potency is read from the fitted curve at half-maximal effect
[2] = target: Aryl hydrocarbon receptor (Homo sapiens) (UniProt P35869); test: qHTS assay to identify small molecule that activate the aryl hydrocarbon receptor (AhR) signaling pathway (AID 743085); conditions: HepG2 AhR-luc (HG2L7.5c1), luciferase, 24 h; series mostly up to 70.3 µM; also: nearly all actives have a fitted effect of over 15% in size; also: potency is read from the fitted curve at half-maximal effect;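 as to activation: HG2L7.5c1 human HepG2 liver cells with stably integrated DRE-driven firefly reporter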
Summary of the method: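 HepG2 cells stably carrying a 20-DRE firefly luciferase reporter (HG2L7.5c1) treated with compound for 24 hr at 37C. Luciferase read by ONE-Glo luminescence, with CellTiter-Fluor viability read first.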

[3] = qHTS assay to identify small molecule that activate the aryl hydrocarbon receptor (AhR) signaling pathway - cell viability counter screen (AID 743086); conditions: HepG2-AhR-luc viability, CellTiter-Fluor, 24 h; series mostly up to 70.3 µM; also: nearly all actives have a fitted effect of over 45% in size; also: potency is read from the fitted curve at half-maximal effect
Summary of the method: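 HepG2-AhR-luc (HG2L7.5c1) cells, 4000/well, were preincubated 5 h at 37C, exposed to compound in qHTS format for 24 hr at 37C, then given CellTiter-Fluor for 30 min; viability was read as fluorescence in the reporter wells.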

[4] = target: Peroxisome proliferator-activated receptor gamma (Homo sapiens) (UniProt P37231); test: qHTS assay to identify small molecule agonists of the peroxisome proliferator-activated receptor gamma (PPARg) signaling pathway (AID 743094; active = well fitted activation curve with a large enough effect in the signal ratio in the repeat runs, not every such curve was filed as active; the % refers to the signal ratio); conditions: HEK293H PPARg-UAS-bla, beta-lactamase FRET ratio, 17 h; series mostly up to 57 µM
Summary of the method: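 Cell-based bla reporter, HEK293H background, PPARg-driven UAS. Pre-incubation 5 h, 37C, 5% CO2. Compound 17 h, 37C. Substrate 1 h RT; fluorescence.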

[5] = qHTS assay to identify small molecule antagonists of the peroxisome proliferator-activated receptor gamma (PPARg) signaling pathway - cell viability counter screen (AID 743194); conditions: PPARg-bla HEK293H viability, CellTiter-Glo luminescence, 17 h, co-treated with 50 nM rosiglitazone; series mostly up to 62.6 µM; also: nearly all actives have a fitted effect of over 55% in size
Summary of the method: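 PPARg-UAS-bla HEK293H cells were plated, rested 5 h at 37 C, then treated with compounds plus rosiglitazone (50 nM final) for 17 h at 37 C; viability was then read by CellTiter-Glo luminescence after 30 min at room temperature.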

[6] = qHTS assay for small molecule agonists of the antioxidant response element (ARE) signaling pathway (AID 743202; active = well fitted activation curve with a large enough effect in the signal ratio in the repeat runs, not every such curve was filed as active; the % refers to the signal ratio); conditions: HepG2 ARE-bla reporter, beta-lactamase FRET, 16 h; series mostly up to 73.3 µM
Summary of the method: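 Steps: seed ARE-bla HepG2 cells (2,000/well); incubate 5 h at 37 C; add compounds by pin tool; incubate 16 h at 37 C; add FRET substrate; read fluorescence after 2 h at RT.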

[7] = qHTS assay for small molecule agonists of the antioxidant response element (ARE) signaling pathway - cell viability counter screen (AID 743203; calls by dose curve; also: nearly all actives have a fitted effect of over 55% in size); conditions: ARE-bla HepG2 viability, CellTiter-Glo luminescence, 16 h; series mostly up to 73.3 µM
Summary of the method: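 Measured in the same wells as the beta-lactamase ARE reporter, this read-out is CellTiter-Glo luminescence from HepG2 ARE-bla cells given compounds for 16 hrs.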

[8] = qHTS assay for small molecule activators of the heat shock response signaling pathway - cell viability counter screen (AID 743209); conditions: HSE-bla HeLa viability, CellTiter-Glo luminescence, 5 h; series mostly up to 62.6 µM; also: nearly all actives have a fitted effect of over 50% in size
Summary of the method: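 Same-well multiplex: after 2.5 h room-temperature incubation with LiveBLAzer B/G substrate and fluorescence reading, CellTiter-Glo reagent was added to HSE-bla HeLa cells that had received compound for 5 h at 37 C; luminescence read after 30 min.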

[9] = qHTS assay for small molecule activators of the heat shock response signaling pathway (AID 743210; active = well fitted activation curve with a large enough effect in the signal ratio in the repeat runs, with a control signal flat, not every such curve was filed as active; the % refers to the signal ratio;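 also: HeLa cells with beta-lactamase reporter driven by heat shock elements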); conditions: HeLa HSE-bla reporter, beta-lactamase ratio, 5 h; series mostly up to 62.6 µM
Summary of the method: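 Activation of heat shock element-controlled beta-lactamase expression is measured in HeLa cells by LiveBLAzer FRET fluorescence, with compound exposure lasting 5 h at 37 C and substrate loading 2.5 h at room temperature.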

[10] = target: Peroxisome proliferator-activated receptor gamma (Homo sapiens) (UniProt P37231); test: qHTS assay to identify small molecule antagonists of the peroxisome proliferator-activated receptor gamma (PPARg) signaling pathway (AID 743191; calls by dose curve; also: nearly all actives have a fitted effect of over 30% in size); conditions: HEK293H PPARg-UAS-bla, beta-lactamase ratio, antagonist, 17 h; series mostly up to 62.6 µM
Summary of the method: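 GeneBLAzer PPARg UAS-bla HEK293H cells carrying a UAS-driven beta-lactamase reporter were plated at 3000 cells/well, preincubated 5 h at 37C, then given compound for 17 h at 37C; LiveBLAzer B/G FRET substrate was read after 1 h at room temperature.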

Sequence of Aryl hydrocarbon receptor (Homo sapiens) (P35869 whole entry, looked up): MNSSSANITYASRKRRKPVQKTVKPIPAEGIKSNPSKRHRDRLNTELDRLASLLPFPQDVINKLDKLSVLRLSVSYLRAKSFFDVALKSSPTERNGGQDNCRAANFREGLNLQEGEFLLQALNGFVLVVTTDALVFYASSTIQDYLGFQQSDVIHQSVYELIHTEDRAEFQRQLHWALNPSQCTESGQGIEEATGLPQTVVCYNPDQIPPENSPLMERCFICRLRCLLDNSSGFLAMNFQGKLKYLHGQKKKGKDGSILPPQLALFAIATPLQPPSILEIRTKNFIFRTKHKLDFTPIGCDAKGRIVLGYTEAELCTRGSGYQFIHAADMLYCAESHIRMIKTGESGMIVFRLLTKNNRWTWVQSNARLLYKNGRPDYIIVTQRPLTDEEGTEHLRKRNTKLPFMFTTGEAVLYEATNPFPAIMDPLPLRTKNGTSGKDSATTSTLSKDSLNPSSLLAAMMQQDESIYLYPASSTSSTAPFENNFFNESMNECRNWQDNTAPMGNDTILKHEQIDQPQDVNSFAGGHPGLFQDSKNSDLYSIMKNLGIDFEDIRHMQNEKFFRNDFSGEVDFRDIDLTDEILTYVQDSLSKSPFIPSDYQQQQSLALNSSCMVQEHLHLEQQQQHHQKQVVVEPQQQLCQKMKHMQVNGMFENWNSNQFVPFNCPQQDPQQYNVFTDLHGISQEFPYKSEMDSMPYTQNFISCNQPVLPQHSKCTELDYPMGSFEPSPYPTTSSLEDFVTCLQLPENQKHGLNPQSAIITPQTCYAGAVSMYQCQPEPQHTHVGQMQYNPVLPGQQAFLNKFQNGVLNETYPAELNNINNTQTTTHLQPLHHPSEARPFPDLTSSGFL
Sequence of Peroxisome proliferator-activated receptor gamma (Homo sapiens) (P37231 whole entry, looked up): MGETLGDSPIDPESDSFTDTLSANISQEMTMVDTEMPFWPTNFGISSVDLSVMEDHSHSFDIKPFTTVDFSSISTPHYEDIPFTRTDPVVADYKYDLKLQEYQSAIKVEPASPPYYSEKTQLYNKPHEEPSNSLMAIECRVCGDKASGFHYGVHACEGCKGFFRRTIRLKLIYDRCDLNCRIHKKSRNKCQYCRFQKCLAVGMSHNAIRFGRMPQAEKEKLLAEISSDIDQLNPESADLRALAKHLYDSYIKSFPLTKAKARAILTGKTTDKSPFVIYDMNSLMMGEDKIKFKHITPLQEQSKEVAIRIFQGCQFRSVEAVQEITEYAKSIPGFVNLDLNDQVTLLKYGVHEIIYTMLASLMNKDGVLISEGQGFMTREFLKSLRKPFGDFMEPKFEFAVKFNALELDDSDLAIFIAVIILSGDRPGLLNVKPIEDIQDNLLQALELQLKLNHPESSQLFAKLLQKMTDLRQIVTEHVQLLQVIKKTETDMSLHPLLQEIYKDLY

SMILES	Potency [1]	Potency [2]	Potency [3]	outcome [4]	Potency [5]	Potency [6]	Potency [7]	Potency [8]	Potency [9]	Potency [10]
Nc1nc2ccc(OC(F)(F)F)cc2s1	inactive	10.6 µM (active)	inactive	inactive	inactive	inactive	inactive	inactive	inactive	–
Cc1cc(CCC(=O)OCCOCCOCCOC(=O)CCc2cc(C)c(O)c(C(C)(C)C)c2)cc(C(C)(C)C)c1O	inactive	inactive	inactive	inactive	inactive	inactive	inactive	inactive	–	–
CN=C(N)NC(=O)Nc1c(C)cccc1C	inactive	inactive	inactive	inactive	inactive	inactive	inactive	–	inactive	–
CCC(CO)(CO)[N+](=O)[O-]	inactive	inactive	inactive	inactive	inactive	inactive	inactive	inactive	inactive	–
CC[C@H]1OC(=O)[C@H](C)[C@@H](O[C@H]2C[C@@](C)(OC)[C@@H](O)[C@H](C)O2)[C@H](C)[C@@H](O[C@@H]2O[C@H](C)C[C@H](N(C)C)[C@H]2O)[C@](C)(O)C[C@@H](C)/C(=N\OCOCCOC)[C@H](C)[C@@H](O)[C@]1(C)O	inactive and 10.2 µM (active)	inactive	inactive	inactive	inactive	inactive	inactive	inactive	–	–
CC(CO)(CO)C(=O)O	inactive	inactive	inactive	inactive	inactive	inactive	inactive	–	inactive	–
Cc1ccc(S(=O)(=O)NC(=O)NC2CCCCC2)cc1	inactive	inactive	inactive	inactive	inactive	inactive	inactive	inactive	inactive	–
N[C@@H](Cc1cc(I)c(O)c(I)c1)C(=O)O	inactive	inactive	inactive	inactive	inactive	inactive	inactive	inactive	inactive	–
CC(=O)C(=O)CC(C)C	inactive	inactive	inactive	inactive	inactive	inactive	inactive	inactive	–	–
CC(C)(C)S	inactive	inactive	inactive	inactive	inactive	inactive	inactive	–	–	–
O=C(O)CN1C(=O)c2cccc3cccc(c23)C1=O	inactive	inactive	inactive	inactive	inactive	inactive	inactive	inactive	inactive	–
COc1ccc(CCN(C)CCCN2CCc3cc(OC)c(OC)cc3CC2=O)cc1OC	inactive	inactive	inactive	inactive	inactive	inactive	inactive	inactive	–	–
CSSc1ccoc1C	inactive	inactive	inactive	inactive	inactive	inactive	inactive	inactive	inactive	–
CC(=O)NCCO	inactive	inactive	inactive	inactive	inactive	–	–	inactive	inactive	inactive
CC(=O)C(C)=O	inactive	inactive	inactive	inactive	inactive	inactive	inactive	inactive	inactive	–
CC(C)OC(=O)c1ccccc1C(=O)OC(C)C	inactive	inactive	inactive	inactive	inactive	inactive	inactive	inactive	inactive	–
O=C(O)CCS	inactive	inactive	inactive	inactive	inactive	inactive	inactive	–	inactive	–

SMILES	Potency [1]	Potency [2]	Potency [3]	outcome [4]	Potency [5]	Potency [6]	Potency [7]	Potency [8]	Potency [9]	Potency [10]
CCc1ccc(C)cc1	inactive	inactive	inactive	inactive	inactive	inactive	inactive	inactive	–	–
O=C1OC[C@H](Cc2cccc(O)c2)[C@H]1Cc1cccc(O)c1	inactive	inactive	inactive	inactive	–	inactive	inactive	inactive	inactive	inactive
CCCCCCCCCCCCCOC(=O)CCSCCC(=O)OCCCCCCCCCCCCC	inactive	inactive	inactive	inactive	inactive	inactive	inactive	inactive	inactive	–
CC1=CC[C@@]23C[C@@H]1C(C)(C)[C@@H]2CC[C@H]3C	inactive	inactive	inactive	inactive	–	inactive	–	inactive	inactive	inactive
CCC(CO)(CO)CO	inactive	inactive	inactive	inactive	inactive	inactive	inactive	inactive	inactive	–
O=C(/C=C/c1ccc([N+](=O)[O-])cc1)c1ccccc1	inactive	inactive	inactive	inactive	inactive	inactive	inactive	–	inactive	–
CC(C)(C)NCC(O)COc1cccc2c1C[C@H](O)[C@H](O)C2 (stereo partly drawn)	inactive	inactive	inactive	inactive	inactive	inactive	inactive	inactive	–	–
O=C(Oc1ccccc1)c1ccc2ccccc2c1O	inactive	inactive	inactive	inactive	–	inactive	inactive	inactive	inactive	inactive
C=CC(=O)NC(C)C	inactive	inactive	inactive	inactive	inactive	inactive	inactive	inactive	–	–
C=C(C)C(=O)OCCC(F)(F)C(F)(F)C(F)(F)C(F)(F)C(F)(F)C(F)(F)F	inactive	inactive	inactive	inactive	inactive	inactive	inactive	inactive	inactive	–
CCN(CC)c1ccc(C(=C2C=CC(=[N+](CC)CC)C=C2)c2ccc(S(=O)(=O)O)cc2S(=O)(=O)[O-])cc1	19.3 µM (active)	inactive	19.3 µM (active)	inactive	–	inactive	–	–	inactive	inactive
CC[C@H]1OC(=O)[C@H](C)[C@@H](O[C@H]2C[C@@](C)(OC)[C@@H](O)[C@H](C)O2)[C@H](C)[C@@H](O[C@@H]2O[C@H](C)C[C@H](N(C)C)[C@H]2O)[C@](C)(O)C[C@@H](C)CN(C)[C@H](C)[C@@H](O)[C@]1(C)O	inactive	inactive	inactive	inactive	inactive	–	inactive	inactive	inactive	–
CC(C)(C)CCCCCCOC(=O)c1ccccc1C(=O)OCCCCCCC(C)(C)C	inactive	inactive	inactive	inactive	inactive	–	inactive	inactive	inactive	–
Cc1c[nH]c2ccccc12	inactive	inactive	inactive	inactive	inactive	–	inactive	inactive	–	–
[Cl][Nd]([Cl])[Cl]	inactive	inactive	inactive	inactive	inactive	–	inactive	inactive	inactive	–
C[C@@H]1[C@H](O)[C@@H](C)/C=C/C=C\C=C\C=C\C=C\C=C\C=C\[C@H](O[C@@H]2O[C@H](C)[C@@H](O)[C@H](N)[C@@H]2O)C[C@@H]2O[C@](O)(C[C@@H](O)C[C@@H](O)[C@H](O)CC[C@@H](O)C[C@@H](O)CC(=O)O[C@H]1C)C[C@H](O)[C@H]2C(=O)O (stereo in doubt)	inactive and 34.4 µM (active)	inactive	inactive	inactive	inactive	–	–	inactive	inactive	–
